Source: PubChem BioAssay (National Center for Advancing Translational Sciences (NCATS))
In the library only some 6.3% were active in any assay of this set; here they are far more common.
Gal4-VP16 FLuc: VP16 counterscreen qHTS for inhibitors of ROR gamma transcriptional activity. Drosophila S2 Gal4-VP16 UAS-luciferase, luminescence, 20 h. Potency, µM (titrated, usually from 53.6 µM), for inactives: top-dose activity, negative = inhibition, most hits filed as inhibitors. 310,000 compounds, 3.5% hits. AID 2546, 2010;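 also: Gal4-VP16 expression switched on by copper sulfate through the metallothionein promoter; % is scaled to controls: 0 for no effect and ±100 for the full control effect; nearly all actives have a fitted effect of over 50% in size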
ATXN2 expr inh: Primary qHTS for Inhibitors of ATXN expression; HEK-293 ATXN2-luciferase reporter, luminescence, 24 h; Potency, µM (titrated, usually from 57 µM), for the others: at the top dose activity change, negative = inhibition, actives largely listed as inhibitors; 360,000 compounds, 0.72% hits; AID 1745845, 2022; also: % is scaled to controls: 0 for no effect and ±100 for the full control effect; nearly all actives have a fitted effect of over 55% in size
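qHTS (up to 57 uM final) was run with 24 h compound exposure of reporter cells at 37 °C. Each well was multiplexed: SteadyGlo luminescence measured ATXN2-luciferase expression after a fluorogenic Gly-Phe-AFC viability readout (25 uM final).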
HepG2 viability: qHTS for Inhibitors of TGF-b: Cytotox Counterscreen | HepG2 CAGA-GFP viability, ATP luminescence, 18 h | AID 588856, 2011 | 410,000 compounds, 0.76% hits | Potency, µM (doses to about 46.1 µM), for the others: top-dose activity change, negative = cytotoxicity, actives largely listed as cytotoxic
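CellTiter-Glo luminescence gave cytotoxicity after 18 hours at 37 degrees C. The cells were HepG2 CAGA-GFP in 1% FBS DMEM, stimulated with 500 pg/mL TGF-beta after compound addition. %Activity was normalised to no-cell wells (complete cell-killing) and DMSO (no toxicity), and curves were fitted and classified.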
TGFb inhibitor: qHTS for Inhibitors of TGF-b; HepG2 CAGA-GFP TGF-b/SMAD3 reporter, GFP fluorescence, 18 h; TGF-beta stimulated, 500 pg/mL final; 410,000 compounds, 1.2% hits; Potency, µM (doses to about 46.1 µM), without a hit: at the top dose activity, negative = inhibition, most hits filed as inhibitors; AID 588855, 2011; also: % is scaled to controls: 0 for no effect and ±100 for the full control effect; nearly all actives have a fitted effect of over 65% in size
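Smad-responsive CAGA-GFP expression was quantified in HEPG2 cells exposed to compounds and 500 pg/mL final TGF-beta for 18 h at 37 degrees C; unstimulated wells defined full inhibition.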
S2 tox: Viability Counterscreen for Primary qHTS for Inhibitors of ATXN expression; Potency, µM (titrated, usually from 56.7 µM), hits mostly cytotoxic; 400,000 compounds, 0.49% hits; S2 cells (HEK-293 line with an ATXN2-luciferase reporter) viability, CellTiter-Fluor protease fluorescence, 24 h; also: nearly all actives have a fitted effect of over 40% in size
RORgamma inh: qHTS for inhibitors of ROR gamma transcriptional activity; AID 2551, 2010; Potency, µM (top dose mostly 53.6 µM), without a hit: at the highest dose activity change, negative = inhibition, actives largely listed as inhibitors; Drosophila S2 Gal4-RORgamma UAS-luciferase reporter, 20 h; Nuclear receptor ROR-gamma (Mus musculus), P51450; 310,000 compounds, 5.4% hits; also: % is scaled to controls: 0 for no effect and ±100 for the full control effect; nearly all actives have a fitted effect of over 60% in size
Target sequence (P51450 whole entry, looked up, the tested form may be a part): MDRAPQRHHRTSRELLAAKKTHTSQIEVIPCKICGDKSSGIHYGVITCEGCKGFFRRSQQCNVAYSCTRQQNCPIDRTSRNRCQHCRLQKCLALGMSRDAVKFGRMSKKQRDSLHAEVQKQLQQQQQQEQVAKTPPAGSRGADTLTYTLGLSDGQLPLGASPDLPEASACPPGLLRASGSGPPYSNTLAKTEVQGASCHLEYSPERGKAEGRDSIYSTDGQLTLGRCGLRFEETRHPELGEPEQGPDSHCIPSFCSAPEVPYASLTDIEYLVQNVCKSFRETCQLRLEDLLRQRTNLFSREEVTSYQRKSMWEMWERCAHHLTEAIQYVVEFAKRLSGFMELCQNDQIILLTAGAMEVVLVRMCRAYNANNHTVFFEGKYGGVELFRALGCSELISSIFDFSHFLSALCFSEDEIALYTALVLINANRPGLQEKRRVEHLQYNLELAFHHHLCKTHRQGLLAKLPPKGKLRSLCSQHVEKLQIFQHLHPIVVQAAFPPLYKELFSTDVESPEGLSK
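A Gal4/UAS one-hybrid system in insect cells: metallothionein-promoter Gal4–ROR gamma fusion plus Photinus luciferase reporter. Copper sulfate 700 uM final, 20 hr ambient incubation, luminescent detection after 10 min with reagent.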
* hit, by the source's call; i = inactive; ? = inconclusive; . = no result given; [ ] = dose if it differs, or a comment. Calls follow the shape of the dose curve; as a rule, active = well fitted curve in the direction sought with a large enough effect; inconclusive = small, poorly fitted or top-dose-only effect, or another doubt; inactive = no such curve, though single readings can be large; an effect the other way counts as inactive or inconclusive. Potency is read from the fitted curve at half-maximal effect.

SMILES | Gal4-VP16 FLuc | ATXN2 expr inh | HepG2 viability | TGFb inhibitor | S2 tox | RORgamma inh
NC(=O)NOCc1ccc(Cl)cc1Cl | 4% | -20% | 2% | 14% | i | 13%
Cc1c(CNC2CCCCC2)c(C(=O)O)c(C)n1Cc1c(F)cccc1Cl | . | 1% | -3% | 8% | i | .
Cn1cnc([N+](=O)[O-])c1S(=O)(=O)Oc1ccc(Cl)cc1 | . | ? | 22µM* | ? | . | .
Cc1ncc(-c2ccc(F)cc2)c(C2CCCN(Cc3cccc(O)c3)C2)n1 (configuration not stated) | . | . | . | . | i | .
O=C(CSc1ccc2ccccc2n1)N/N=C/c1ccccc1O | 3.2µM* | ? | -11% | -21% | i | 1.4µM*
CC(=O)c1c(N2CCN(C)CC2)[nH]c(-c2ccccc2)nc1=S | -20% | 0% | -45% | 23% | i | 10µM*
O=c1c2ccccc2sn1-c1ccccc1F | . | ? | -87% | ? | 20µM* | .
COc1ccc(S(=O)(=O)N2CCN(C(=O)c3sccc3-c3ccccc3)CC2)cc1 | . | 15% | -4% | ? | i | .
NC(=S)NN=C(Cc1ccccc1)Cc1ccccc1 | 5µM* | -28% | -46% | ? | ? | 1.4µM*
O=C(Nc1nc2n(n1)C(c1ccccc1)CC(c1ccc(Cl)cc1)N2)c1ccco1 (configuration not stated) | 5µM* | 4% | -2% | 4% | i | 2.5µM*
COCCn1c(=O)c(-c2cccc(C#N)c2)nc2cnc(Oc3ccc(OC)cc3)nc21 | -3% | . | . | . | . | ?
COc1cc(OC)cc(-c2n[nH]c(=S)n2-c2ccc3c(c2)OCO3)c1 | ? | 4% | 13% | 10% | i | 5.6µM*
CCc1ccccc1N1CC(c2nc3ccccc3n2CCCOc2ccc(Cl)cc2)CC1=O (configuration not stated) | . | 15% | -7% | -2% | i | .
O=C(Nc1nnc([C@H]2C[C@H](O)[C@@H](CO)O2)s1)Nc1cccc(Cl)c1Cl | . | 37% | 4% | 9% | i | .
CC(C)C[C@H]1CN([C@@H](Cc2ccccc2)CN2CCCC2CN2C(=S)NC[C@@H]2Cc2ccccc2)C(=S)N1CC1CCCCC1 (some centres not stated) | . | 0% | . | . | ? | .
O=C(Cn1c(=O)n(-c2ccc(Cl)cc2)c(=O)c2c3c(sc21)CCC3)c1ccc(F)cc1 | . | -5% | -1% | -16% | i | .
N#Cc1nc(Nc2ccccc2)nc(NC2CCCC2)n1 | -25% | . | . | . | . | .
Clc1ccc2c(ccc[n+]2CCc2ccccc2)c1 | . | . | -25% | -6% | . | .
C/C(Cn1cnc([N+](=O)[O-])n1)=N\NC(=O)c1ccc(O)cc1O | ? | 2% | 24% | 40% | i | 0.2µM*
COc1ccc(CN(C)Cc2nc3scc(-c4ccccc4)c3c(=O)[nH]2)cc1OC | 2.5µM* | -15% | -42% | ? | i | 1.4µM*
CCCCC1NC(=S)N(C2CCCCC2)C1=O (configuration not stated) | ? | -4% | 1% | 0% | i | 13µM*
c1ccc(-c2nc(-c3ccccn3)no2)cc1 | 2µM* | 4.5µM* | 10µM* | 3% | i | 2.2µM*
O=[N+]([O-])c1ccc2c(c1Nc1ccccc1Cl)=NC1(CCCCC1)N=2 | 3% | -14% | -21% | -8% | i | -11%
O=C(CCl)N1CCN(S(=O)(=O)Cc2ccccc2)CC1 | . | ? | -97% | ? | ? | .
COc1cccc(/C=N/n2c(COc3ccccc3)n[nH]c2=S)c1 | ? | -10% | 0% | -23% | i | 7.1µM*
COCCNC(=S)NNC(=O)CSCc1ccc(Cl)cc1Cl | -28% | -16% | 46% | 4% | i | 10µM*
